Measurements published in paper PMC4081100, “A DNA-binding-site landscape and regulatory network analysis for NAC transcription factors in Arabidopsis thaliana”.

Key:
Experiment in all cases: universal protein binding microarray (PBM); transcription factors of Arabidopsis thaliana; high values mean tight binding
Details in all cases: protein: recombinant; tags: GST; chain copies: 2; dsDNA, one strand shown
GST-ANAC092(1-176) = molecular target: T1, GST-ANAC092(1-176) (Arabidopsis thaliana, UniProt Q9FKA0 1-176)
T1 sequence: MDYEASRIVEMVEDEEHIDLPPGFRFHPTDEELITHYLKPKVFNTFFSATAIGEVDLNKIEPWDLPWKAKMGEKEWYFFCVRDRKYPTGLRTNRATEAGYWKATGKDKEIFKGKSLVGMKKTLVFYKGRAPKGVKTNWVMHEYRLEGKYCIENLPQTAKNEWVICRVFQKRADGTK
In short: (§1)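 GST-tagged proteins (NAC-domain, full-length or DNA-binding-domain) were induced in cells, with zinc acetate supplied for zinc-finger proteins, then purified on glutathione–Sepharose 4B. Each was tested in duplicate at 200 to 500 nM final on custom all-10-mer Agilent 4 × 180K arrays rendered double-stranded by primer extension. The binding value is the normalised enrichment score (E-score) across gapped and ungapped 8-mers.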

GST-NTL6(1-168) = GST-NTL6(1-168) (Arabidopsis thaliana, UniProt Q9SCK6 1-168)
GST-NTL6(1-168), sequence (Q9SCK6 1-168): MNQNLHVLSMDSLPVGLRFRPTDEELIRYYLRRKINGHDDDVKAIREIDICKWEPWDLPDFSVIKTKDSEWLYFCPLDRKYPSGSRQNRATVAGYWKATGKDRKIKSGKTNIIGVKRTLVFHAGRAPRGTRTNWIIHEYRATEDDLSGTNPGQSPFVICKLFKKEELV
In short: as §1

GST-ANAC055(1-171) = molecular target: T2, GST-ANAC055(1-171) (Arabidopsis thaliana, UniProt Q9LDY8 1-171)
T2 sequence: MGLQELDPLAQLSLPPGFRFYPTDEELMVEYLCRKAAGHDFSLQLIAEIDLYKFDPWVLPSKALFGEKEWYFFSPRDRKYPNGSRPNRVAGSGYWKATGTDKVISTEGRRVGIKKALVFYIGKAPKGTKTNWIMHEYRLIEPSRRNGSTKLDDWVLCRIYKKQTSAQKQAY
In short: as §1

GST-ATAF1 NAC domain = molecular target: T3, GST-ATAF1 NAC domain (Arabidopsis thaliana, UniProt Q39013 7-158)
T3 sequence: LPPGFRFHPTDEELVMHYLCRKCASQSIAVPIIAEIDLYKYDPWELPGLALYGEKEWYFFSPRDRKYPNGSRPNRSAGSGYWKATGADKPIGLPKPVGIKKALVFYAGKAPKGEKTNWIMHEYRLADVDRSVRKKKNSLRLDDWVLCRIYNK
In short: as §1

[1] = molecular target: T4, GST-ANAC092(1-285) full length (Arabidopsis thaliana, UniProt Q9FKA0 1-285)
T4 sequence: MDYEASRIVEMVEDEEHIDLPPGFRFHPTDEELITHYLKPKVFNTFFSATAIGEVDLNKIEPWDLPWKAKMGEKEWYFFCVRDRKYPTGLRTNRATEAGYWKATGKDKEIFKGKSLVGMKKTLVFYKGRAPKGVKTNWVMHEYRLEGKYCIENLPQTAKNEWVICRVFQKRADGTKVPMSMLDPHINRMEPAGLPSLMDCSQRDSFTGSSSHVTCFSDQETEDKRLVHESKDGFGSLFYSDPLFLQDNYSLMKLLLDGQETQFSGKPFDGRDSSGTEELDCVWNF
In short: as §1

GST-NAP(1-166) = molecular target: T5, GST-NAP(1-166) (Arabidopsis thaliana, UniProt O49255 1-166)
T5 sequence: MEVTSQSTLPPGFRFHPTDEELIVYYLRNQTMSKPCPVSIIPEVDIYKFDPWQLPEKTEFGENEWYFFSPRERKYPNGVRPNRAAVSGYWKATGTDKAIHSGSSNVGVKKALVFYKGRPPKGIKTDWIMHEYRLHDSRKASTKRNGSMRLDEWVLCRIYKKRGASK
In short: as §1

GST-NST2(1-184) = molecular target: T6, GST-NST2(1-184) (Arabidopsis thaliana, UniProt Q9M274 1-184)
T6 sequence: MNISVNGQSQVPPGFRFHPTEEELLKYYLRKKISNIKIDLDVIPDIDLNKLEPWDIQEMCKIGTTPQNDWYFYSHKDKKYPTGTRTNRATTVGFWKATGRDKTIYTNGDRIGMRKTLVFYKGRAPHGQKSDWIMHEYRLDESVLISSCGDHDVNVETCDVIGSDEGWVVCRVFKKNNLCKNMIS
In short: as §1

GST-NTL8 NAC domain = molecular target: T7, GST-NTL8 NAC domain (Arabidopsis thaliana, UniProt Q9XIN7 14-156)
T7 sequence: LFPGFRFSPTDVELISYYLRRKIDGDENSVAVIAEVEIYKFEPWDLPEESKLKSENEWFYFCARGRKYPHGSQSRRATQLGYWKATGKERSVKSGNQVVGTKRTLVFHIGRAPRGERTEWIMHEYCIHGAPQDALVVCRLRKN
In short: as §1

GST-SND1(1-203) = molecular target: T8, GST-SND1(1-203) (Arabidopsis thaliana, UniProt Q9LPI7 1-203)
T8 sequence: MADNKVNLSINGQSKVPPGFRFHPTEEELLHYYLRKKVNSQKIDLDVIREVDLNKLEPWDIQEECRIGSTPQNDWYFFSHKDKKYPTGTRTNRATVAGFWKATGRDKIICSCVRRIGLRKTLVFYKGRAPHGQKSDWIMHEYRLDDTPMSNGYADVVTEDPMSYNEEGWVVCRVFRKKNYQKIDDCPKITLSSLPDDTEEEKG
In short: as §1

GST-VND3 NAC domain = molecular target: T9, GST-VND3 NAC domain (Arabidopsis thaliana, UniProt Q9FH59 12-162)
T9 sequence: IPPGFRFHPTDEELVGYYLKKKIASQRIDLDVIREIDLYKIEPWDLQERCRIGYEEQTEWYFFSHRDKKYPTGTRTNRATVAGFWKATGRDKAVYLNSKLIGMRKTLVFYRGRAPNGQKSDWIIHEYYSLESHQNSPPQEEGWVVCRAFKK
In short: as §1

GST-VND7 NAC domain = molecular target: T10, GST-VND7 NAC domain (Arabidopsis thaliana, UniProt Q9C8W9 9-158)
T10 sequence: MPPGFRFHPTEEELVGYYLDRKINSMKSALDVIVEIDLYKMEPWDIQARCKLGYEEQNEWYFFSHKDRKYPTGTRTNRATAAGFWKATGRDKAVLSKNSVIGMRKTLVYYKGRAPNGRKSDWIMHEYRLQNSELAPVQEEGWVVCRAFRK
In short: as §1

Sequence	binding signal (GST-ANAC092(1-176)) [E-score]	binding signal (GST-NTL6(1-168)) [E-score]	binding signal (GST-ANAC055(1-171)) [E-score]	binding signal (GST-ATAF1 NAC domain) [E-score]	binding signal [1] [E-score]	binding signal (GST-NAP(1-166)) [E-score]	binding signal (GST-NST2(1-184)) [E-score]	binding signal (GST-NTL8 NAC domain) [E-score]	binding signal (GST-SND1(1-203)) [E-score]	binding signal (GST-VND3 NAC domain) [E-score]	binding signal (GST-VND7 NAC domain) [E-score]
GTAACTTA	0.271	0.375	0.185	0.233	0.357	0.133	0.306	0.229	0.43	0.195	0.141
ATTACTTA	0.279	0.49	0.191	0.168	0.349	0.0737	0.296	0.31	0.38	0.21	0.154
GTAGCGTA	0.427	0.111	0.205	0.288	0.47	0.27	0.381		0.489	0.239	0.267
AAGCAACA	0.387	0.333	0.134	0.0645	0.405		0.342	0.194	0.439	0.0696	0.146
ATACGCTA	0.451	0.0936	0.223	0.187	0.466	0.155	0.331		0.458	0.163	0.182
ACCTTAAC	0.126	0.415	0.156	0.155	0.147		0.154	0.16	0.13	0.156	0.077
